# Laboratory results published in PubChem BioAssay AID1159580 (chemical genetic matrix, 2015).
# In all, about 5,500 compounds went through this assay and about 2,000 (36%) were called active. Roughly 18% stayed inconclusive and do not appear here. Some of the results follow. A number with no mark means an inactive call. Cut-off read from the data, not from the text of the source: active = normalized growth mostly below about 0.91 (no sharp cut-off); inconclusive = no clear call, values can overlap the other calls; inactive = mostly above about 0.92.
# Assay: chemical genetic growth profiling, strain panel (AID 1159580);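 note: tested at 20 µM; growth read once vehicle control cultures reached saturation at 30 °C; 1 = growth at the plate median or of vehicle wells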
# Settings: growth OD
# [1] = S. cerevisiae deletion strains, locus YAL013W, strain DEP1, stronger effect = lower value
# [2] = S. cerevisiae deletion strains, locus YBR229C, strain ROT2, stronger effect = lower value
# [3] = S. cerevisiae deletion strains, locus YDL101C, strain DUN1, stronger effect = lower value
# [4] = S. cerevisiae deletion strains, locus YDR150W, strain NUM1, stronger effect = lower value
# [5] = S. cerevisiae deletion strains, locus YEL061C, strain CIN8, stronger effect = lower value
# [6] = S. cerevisiae deletion strains, locus YGR078C, strain PAC10, stronger effect = lower value
# [7] = S. cerevisiae deletion strains, locus YHR030C, strain SLT2, stronger effect = lower value
# [8] = S. cerevisiae deletion strains, locus YHR087W, strain rtc3, stronger effect = lower value
# [9] = S. cerevisiae deletion strains, locus YJL187C, strain SWE1, stronger effect = lower value
# [10] = S. cerevisiae deletion strains, locus YJR043C, strain POL32, stronger effect = lower value
# [11] = S. cerevisiae deletion strains, locus YJR075W, strain HOC1, stronger effect = lower value
# [12] = S. cerevisiae deletion strains, locus YLR039C, strain RIC1, stronger effect = lower value
# [13] = S. cerevisiae deletion strains, locus YLR058C, strain SHM2 (second series), stronger effect = lower value
# [14] = S. cerevisiae deletion strains, locus YLR085C, strain ARP6, stronger effect = lower value
# [15] = S. cerevisiae deletion strains, locus YLR262C, strain YPT6, stronger effect = lower value
# [16] = S. cerevisiae deletion strains, locus YML094W, strain GIM5, stronger effect = lower value
# [17] = S. cerevisiae deletion strains, locus YMR219W, strain ESC1, stronger effect = lower value
# [18] = S. cerevisiae deletion strains, locus YMR263W, strain SAP30, stronger effect = lower value
# [19] = S. cerevisiae deletion strains, locus YNL153C, strain GIM3, stronger effect = lower value
# [20] = S. cerevisiae deletion strains, locus YNL298W, strain CLA4 (second series), stronger effect = lower value
# [21] = S. cerevisiae deletion strains, locus YNL322C, strain KRE1, stronger effect = lower value
# [22] = S. cerevisiae deletion strains, locus YNR030W, strain Alg12, stronger effect = lower value
# [23] = S. cerevisiae deletion strains, locus YPL055C, strain LGE1, stronger effect = lower value
# [24] = S. cerevisiae deletion strains, locus YPL241C, strain CIN2, stronger effect = lower value
# [25] = S. cerevisiae deletion strains, locus YPR135W, strain CTF4, stronger effect = lower value
# [26] = S. cerevisiae strains, strain wild type, stronger effect = lower value
# [27] = S. cerevisiae deletion strains, locus YDL134C, strain PPH21, stronger effect = lower value
# [28] = S. cerevisiae deletion strains, locus YKL190W, strain CNB1, stronger effect = lower value
compound,measurement,setting,value
CC/C(=N/Oc1ccc(C(F)(F)F)cn1)c1ccc(-c2ccccc2F)cc1,normalized growth,[1],1.01
same,normalized growth,[2],1.01
same,normalized growth,[3],0.995
same,normalized growth,[4],0.981
same,normalized growth,[5],0.992
same,normalized growth,[6],1.01
same,normalized growth,[7],1.12
same,normalized growth,[8],1.02
same,normalized growth,[9],0.999
same,normalized growth,[10],0.987
same,normalized growth,[11],0.991
same,normalized growth,[12],1.03
same,normalized growth,[13],0.999
same,normalized growth,[14],1.04
same,normalized growth,[15],1.03
same,normalized growth,[16],1.01
same,normalized growth,[17],1
same,normalized growth,[18],0.996
same,normalized growth,[19],1
same,normalized growth,[20],1.05
same,normalized growth,[21],0.986
same,normalized growth,[22],1.02
same,normalized growth,"S. cerevisiae deletion strains, locus YOL006C, strain TOP1, stronger effect = lower value",1.06
same,normalized growth,[23],0.984
same,normalized growth,[24],1.01
same,normalized growth,[25],1.05
same,normalized growth,[26],1.02
COC(=O)c1ccc(-c2ccccc2F)cc1,normalized growth,[1],0.984
same,normalized growth,[2],0.982
same,normalized growth,[3],0.987
same,normalized growth,[27],0.974
same,normalized growth,[4],0.971
same,normalized growth,[5],0.927
same,normalized growth,[6],0.962
same,normalized growth,[7],0.681 (active)
same,normalized growth,[8],0.968
same,normalized growth,[9],0.961
same,normalized growth,[10],0.94
same,normalized growth,[11],0.893
same,normalized growth,[28],0.857 (active)
same,normalized growth,[12],0.796
same,normalized growth,[13],0.99
same,normalized growth,[14],0.696 (active)
same,normalized growth,[15],0.929
same,normalized growth,[16],0.958
same,normalized growth,[17],0.991
same,normalized growth,[18],0.971
same,normalized growth,[19],0.968
same,normalized growth,[20],0.897
same,normalized growth,[21],0.999
same,normalized growth,[22],0.957
same,normalized growth,[23],0.917
same,normalized growth,[24],0.89
same,normalized growth,[25],0.786
same,normalized growth,[26],0.901 (active)
COC(=O)c1ccc(C(=O)OC)nc1,normalized growth,[1],1
same,normalized growth,[2],0.994
same,normalized growth,[3],0.977
same,normalized growth,[4],0.976
same,normalized growth,[5],0.999
same,normalized growth,[6],0.997
same,normalized growth,[7],0.982
same,normalized growth,[8],0.995
same,normalized growth,[10],1
same,normalized growth,[11],0.993
same,normalized growth,[12],0.973
same,normalized growth,[13],1
same,normalized growth,[14],1.01
same,normalized growth,[15],0.984
same,normalized growth,[16],0.942
same,normalized growth,[17],0.998
same,normalized growth,[18],1.02
same,normalized growth,"S. cerevisiae deletion strains, locus YNL128W, strain TEP1, stronger effect = lower value",0.987
same,normalized growth,[19],1
same,normalized growth,[20],1
same,normalized growth,[21],0.992
same,normalized growth,[22],0.998
same,normalized growth,[23],0.991
same,normalized growth,[24],0.949
same,normalized growth,[25],0.967
same,normalized growth,[26],0.989
CN(C)c1ccc(/C=N\NC(=O)CCc2ccc(O)cc2)c(Cl)c1,normalized growth,[1],1.01
same,normalized growth,[2],0.998
same,normalized growth,[3],1.05
same,normalized growth,[27],1.01
same,normalized growth,[4],1.01
same,normalized growth,[5],0.974
same,normalized growth,[6],1.02
same,normalized growth,[7],0.992
same,normalized growth,[8],0.995
same,normalized growth,[10],1.01
same,normalized growth,[11],1.01
same,normalized growth,[28],1.01
same,normalized growth,[12],0.951
same,normalized growth,[13],1.01
same,normalized growth,[14],0.999
same,normalized growth,[15],0.946
same,normalized growth,[16],0.974
same,normalized growth,[17],1.01
same,normalized growth,[18],1.02
same,normalized growth,"S. cerevisiae deletion strains, locus YMR307W, strain GAS1, stronger effect = lower value",0.97
same,normalized growth,[19],1
same,normalized growth,[20],0.999
same,normalized growth,[21],1.01
same,normalized growth,[22],1.01
same,normalized growth,[23],0.985
same,normalized growth,[24],0.967
same,normalized growth,[25],1.01
